Measurements: ChEMBL document CHEMBL1961873, “Compounds: GSK PKIS; Assays: Nanosyn kinase panel” (2012)
Values joined by “and” are separate entries in the source; they are usually repeats but may differ in a detail not shown here. Equal values may be shown once.

Key:
[1] = target: Leukocyte tyrosine kinase receptor (Homo sapiens) (UniProt P29376); conditions: at 1 µM;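 also: each value is the mean inhibition of LTK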
[2] = target: Tyrosine-protein kinase Lyn (Homo sapiens) (UniProt P07948); conditions: at 0.1 µM
[3] = target: Tyrosine-protein kinase Lyn (Homo sapiens) (UniProt P07948); conditions: at 1 µM
[4] = target: Tyrosine-protein kinase Lyn (Homo sapiens) (UniProt P07948); conditions: at 0.1 µM; remark: listed apart in the source
[5] = target: Tyrosine-protein kinase Lyn (Homo sapiens) (UniProt P07948); conditions: at 1 µM; remark: listed apart in the source
[6] = target: T1, Tyrosine-protein kinase Mer (Homo sapiens) (UniProt Q12866); conditions: at 0.1 µM
T1 sequence (whole entry): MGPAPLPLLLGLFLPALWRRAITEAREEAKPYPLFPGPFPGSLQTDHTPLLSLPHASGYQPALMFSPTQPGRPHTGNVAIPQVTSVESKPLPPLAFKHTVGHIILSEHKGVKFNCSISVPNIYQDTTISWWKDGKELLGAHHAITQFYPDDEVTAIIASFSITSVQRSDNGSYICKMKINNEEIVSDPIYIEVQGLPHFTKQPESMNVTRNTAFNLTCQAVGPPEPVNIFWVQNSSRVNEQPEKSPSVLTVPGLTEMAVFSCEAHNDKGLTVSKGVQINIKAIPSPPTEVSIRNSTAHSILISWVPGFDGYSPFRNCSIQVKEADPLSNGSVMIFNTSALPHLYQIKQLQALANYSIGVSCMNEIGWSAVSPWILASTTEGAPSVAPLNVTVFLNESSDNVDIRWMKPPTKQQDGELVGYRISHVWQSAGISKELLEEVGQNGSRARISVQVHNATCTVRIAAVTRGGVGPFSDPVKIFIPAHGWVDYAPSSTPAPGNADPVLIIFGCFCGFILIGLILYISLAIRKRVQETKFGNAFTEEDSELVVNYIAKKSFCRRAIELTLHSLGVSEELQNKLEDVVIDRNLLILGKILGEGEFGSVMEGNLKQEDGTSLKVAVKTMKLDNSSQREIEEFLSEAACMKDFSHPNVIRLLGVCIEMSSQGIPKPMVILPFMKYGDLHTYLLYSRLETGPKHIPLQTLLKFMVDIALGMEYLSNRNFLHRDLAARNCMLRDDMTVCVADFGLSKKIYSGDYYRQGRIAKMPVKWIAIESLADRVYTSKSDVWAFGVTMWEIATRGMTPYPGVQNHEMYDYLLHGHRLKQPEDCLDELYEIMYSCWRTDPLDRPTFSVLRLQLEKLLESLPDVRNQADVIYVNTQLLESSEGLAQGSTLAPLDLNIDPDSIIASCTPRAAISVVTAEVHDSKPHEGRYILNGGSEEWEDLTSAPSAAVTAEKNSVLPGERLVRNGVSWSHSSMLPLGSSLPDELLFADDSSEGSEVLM

[7] = target: T1, Tyrosine-protein kinase Mer (Homo sapiens); conditions: at 1 µM
[8] = target: Hepatocyte growth factor receptor (Homo sapiens) (UniProt P08581); conditions: at 0.1 µM
[9] = target: Hepatocyte growth factor receptor (Homo sapiens) (UniProt P08581); conditions: at 1 µM
[10] = target: T2, Muscle, skeletal receptor tyrosine-protein kinase (Homo sapiens) (UniProt O15146); conditions: at 0.1 µM;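 also: values are mean inhibition of MuSK from the GSK PKIS kinase screening panel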
T2 sequence (whole entry): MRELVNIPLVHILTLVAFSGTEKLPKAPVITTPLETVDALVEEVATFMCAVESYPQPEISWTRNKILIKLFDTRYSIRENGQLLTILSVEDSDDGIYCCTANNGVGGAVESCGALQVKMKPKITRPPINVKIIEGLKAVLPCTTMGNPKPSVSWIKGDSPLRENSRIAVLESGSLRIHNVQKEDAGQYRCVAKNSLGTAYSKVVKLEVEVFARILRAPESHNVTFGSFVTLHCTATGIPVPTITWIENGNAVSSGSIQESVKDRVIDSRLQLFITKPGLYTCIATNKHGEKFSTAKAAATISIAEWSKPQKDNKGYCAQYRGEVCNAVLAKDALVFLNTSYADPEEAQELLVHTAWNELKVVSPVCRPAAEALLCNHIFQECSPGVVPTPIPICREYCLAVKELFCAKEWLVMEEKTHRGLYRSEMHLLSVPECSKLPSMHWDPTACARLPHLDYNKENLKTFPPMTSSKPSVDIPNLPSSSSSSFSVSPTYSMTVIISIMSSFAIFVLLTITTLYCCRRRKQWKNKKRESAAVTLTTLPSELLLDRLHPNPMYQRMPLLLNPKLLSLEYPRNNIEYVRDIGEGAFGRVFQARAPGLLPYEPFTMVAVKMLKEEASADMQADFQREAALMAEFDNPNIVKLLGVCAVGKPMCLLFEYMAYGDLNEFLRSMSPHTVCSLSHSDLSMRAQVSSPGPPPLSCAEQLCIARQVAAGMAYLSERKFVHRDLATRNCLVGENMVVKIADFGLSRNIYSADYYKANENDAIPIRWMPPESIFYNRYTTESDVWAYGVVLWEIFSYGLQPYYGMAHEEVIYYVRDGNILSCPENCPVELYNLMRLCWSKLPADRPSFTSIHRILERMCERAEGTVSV

Sequence of Leukocyte tyrosine kinase receptor (Homo sapiens) (P29376 whole entry): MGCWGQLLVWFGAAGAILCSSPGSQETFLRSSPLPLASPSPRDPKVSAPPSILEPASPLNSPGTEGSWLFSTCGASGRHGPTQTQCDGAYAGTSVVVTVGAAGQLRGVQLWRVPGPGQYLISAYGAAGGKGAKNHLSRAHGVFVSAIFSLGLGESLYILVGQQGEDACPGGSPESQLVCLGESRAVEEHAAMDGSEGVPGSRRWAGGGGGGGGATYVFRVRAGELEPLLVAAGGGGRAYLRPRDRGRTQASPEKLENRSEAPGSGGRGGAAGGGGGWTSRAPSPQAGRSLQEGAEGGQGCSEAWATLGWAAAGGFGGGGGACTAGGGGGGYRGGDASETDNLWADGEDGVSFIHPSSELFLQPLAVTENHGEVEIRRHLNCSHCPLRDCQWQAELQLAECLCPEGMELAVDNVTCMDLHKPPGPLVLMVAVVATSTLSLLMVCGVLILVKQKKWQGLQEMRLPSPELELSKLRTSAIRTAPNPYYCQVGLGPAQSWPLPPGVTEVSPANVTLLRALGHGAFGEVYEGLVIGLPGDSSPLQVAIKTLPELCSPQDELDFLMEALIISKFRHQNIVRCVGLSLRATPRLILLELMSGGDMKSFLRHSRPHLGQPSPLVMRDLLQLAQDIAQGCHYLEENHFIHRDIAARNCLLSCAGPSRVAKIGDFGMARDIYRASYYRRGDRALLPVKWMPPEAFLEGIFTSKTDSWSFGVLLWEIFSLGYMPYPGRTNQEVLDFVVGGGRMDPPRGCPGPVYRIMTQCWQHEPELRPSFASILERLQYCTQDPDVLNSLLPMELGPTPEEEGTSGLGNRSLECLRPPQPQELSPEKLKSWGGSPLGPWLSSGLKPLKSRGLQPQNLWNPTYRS
Sequence of Tyrosine-protein kinase Lyn (Homo sapiens) (P07948 2-512 limits assumed): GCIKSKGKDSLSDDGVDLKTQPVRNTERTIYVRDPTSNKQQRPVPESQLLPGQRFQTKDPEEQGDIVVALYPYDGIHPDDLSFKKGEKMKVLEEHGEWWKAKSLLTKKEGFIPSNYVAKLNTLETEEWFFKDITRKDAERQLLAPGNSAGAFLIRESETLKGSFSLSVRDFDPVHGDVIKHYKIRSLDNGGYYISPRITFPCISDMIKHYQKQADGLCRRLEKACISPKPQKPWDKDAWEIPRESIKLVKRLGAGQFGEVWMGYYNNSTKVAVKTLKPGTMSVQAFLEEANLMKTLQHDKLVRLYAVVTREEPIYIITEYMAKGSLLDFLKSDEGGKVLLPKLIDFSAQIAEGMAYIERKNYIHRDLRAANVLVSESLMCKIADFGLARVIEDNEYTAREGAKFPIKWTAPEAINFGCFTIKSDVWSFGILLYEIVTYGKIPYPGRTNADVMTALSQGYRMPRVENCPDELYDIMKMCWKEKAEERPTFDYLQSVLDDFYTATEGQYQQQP
Sequence of Hepatocyte growth factor receptor (Homo sapiens) (P08581 whole entry): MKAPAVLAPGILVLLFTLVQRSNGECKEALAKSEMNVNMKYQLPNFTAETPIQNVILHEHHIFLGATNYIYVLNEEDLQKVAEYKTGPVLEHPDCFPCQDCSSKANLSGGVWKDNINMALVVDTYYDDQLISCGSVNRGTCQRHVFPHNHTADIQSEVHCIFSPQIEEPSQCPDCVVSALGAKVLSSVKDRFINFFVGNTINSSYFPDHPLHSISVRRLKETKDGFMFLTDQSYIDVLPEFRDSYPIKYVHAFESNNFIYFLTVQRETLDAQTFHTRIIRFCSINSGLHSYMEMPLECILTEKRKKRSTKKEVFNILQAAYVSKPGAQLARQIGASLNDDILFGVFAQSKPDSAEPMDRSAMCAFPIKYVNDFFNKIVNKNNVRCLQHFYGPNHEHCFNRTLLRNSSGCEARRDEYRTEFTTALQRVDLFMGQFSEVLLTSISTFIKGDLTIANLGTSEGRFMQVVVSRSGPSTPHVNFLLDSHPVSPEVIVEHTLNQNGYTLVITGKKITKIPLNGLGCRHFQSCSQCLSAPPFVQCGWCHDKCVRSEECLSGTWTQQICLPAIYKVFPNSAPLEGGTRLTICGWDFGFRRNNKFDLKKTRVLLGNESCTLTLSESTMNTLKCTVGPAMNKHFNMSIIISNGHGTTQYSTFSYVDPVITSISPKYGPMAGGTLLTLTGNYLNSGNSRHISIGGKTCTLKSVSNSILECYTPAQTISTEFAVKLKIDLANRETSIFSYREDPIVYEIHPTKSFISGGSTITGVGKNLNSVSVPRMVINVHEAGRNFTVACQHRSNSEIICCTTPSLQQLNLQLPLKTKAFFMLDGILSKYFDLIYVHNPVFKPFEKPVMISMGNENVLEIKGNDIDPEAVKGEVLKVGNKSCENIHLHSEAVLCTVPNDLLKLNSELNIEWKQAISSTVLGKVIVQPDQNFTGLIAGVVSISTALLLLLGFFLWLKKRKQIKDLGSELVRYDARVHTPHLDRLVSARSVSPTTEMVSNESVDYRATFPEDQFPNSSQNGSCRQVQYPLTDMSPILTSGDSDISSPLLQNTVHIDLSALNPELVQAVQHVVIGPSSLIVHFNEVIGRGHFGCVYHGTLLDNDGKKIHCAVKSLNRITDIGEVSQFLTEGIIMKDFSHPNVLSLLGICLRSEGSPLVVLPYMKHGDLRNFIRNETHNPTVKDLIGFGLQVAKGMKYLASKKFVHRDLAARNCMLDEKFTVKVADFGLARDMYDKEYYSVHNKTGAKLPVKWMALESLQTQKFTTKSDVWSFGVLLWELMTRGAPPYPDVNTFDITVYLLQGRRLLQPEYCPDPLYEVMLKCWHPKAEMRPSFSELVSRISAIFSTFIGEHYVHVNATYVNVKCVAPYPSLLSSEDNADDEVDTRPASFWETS

Row | Structure (SMILES) | inhibition [1] | inhibition [2] | inhibition [3] | inhibition [4] | inhibition [5] | inhibition [6] | inhibition [7] | inhibition [8] | inhibition [9] | inhibition [10]
1 | CNC(=O)c1cncc(/C=C/c2ccccc2C)c1 | 2.98% | 7.42% | 18.9% | 3.73% | 14.9% | -0.15% | 1.66% | 9.7% | 5.5% | 3.91%
2 | COc1c(C(N)=O)cc(-c2ccc(Cl)cc2)cc1-c1ccc(S(N)(=O)=O)cc1 | 6.74% | 5.65% | 6.7% | 3.05% | 3.95% | 2.2% | 6.71% | 10.9% | 5.98% | 2.39%
3 | CC(C)c1ccc(-c2cc(-c3c[nH]nc3-c3ccccn3)ccn2)cc1 | 2.43% | 1.49% | 1.48% | 0.81% | 1.31% | -0.12% | 3.22% | -1.81% | 3.3% | 5.54%
4 | Cc1cc(O)cc(C)c1/C=C/c1cncc(C(N)=O)c1 | 3.91% | 14.8% | 61% | 10.4% | 57% | 1.5% | 2.49% | 0.96% | 6.76% | 3.77%
5 | CC1=C(C(=O)Nc2ccc3[nH]ncc3c2)C(c2ccc(F)cc2)N=C(c2ccc(C(F)(F)F)nc2)N1 (stereo not given) | 3.48% | 2.25% | 5.17% | 0.9% | 3.68% | 1.51% | 2.57% | 3.67% | 2.53% | 2.32%
6 | CS(=O)(=O)Nc1ccc(-c2cc(-c3ccccc3)cc(C(N)=O)c2N)cc1 | 2.83% | 0.46% | 3.24% | -1.81% | 0.8% | 0.78% | -0.18% | -1.07% | 2.34% | 1.31%
7 | NS(=O)(=O)c1ccc(N/N=C2\C(=O)Nc3cccc(CCc4ccncc4)c32)cc1 | 1.43% | 2.64% | 6.56% | 2.69% | 5.45% | 2.62% | 3.17% | 10.5% | 15.4% | 12.2%
8 | COc1cccc(-n2ncc3c(N/N=C/c4ccc(C(=O)NCCN(C)C)cc4)ncnc32)c1 | 4.37% | 56.9% | 88.1% | 51% | 86.3% | 16.8% | 59.3% | 12.9% | 55.7% | 40.4%
9 | Nc1nonc1-c1nc2cnccc2n1C1CC1 | 2.71% and 2.44% | 3.73% and 1.56% | 4.88% and 4.63% | 2.39% and 0.71% | 4.2% and 2.36% | 3.41% and 1.34% | 6.46% and 2.52% | 6.7% and 2.47% | 7.09% and 3.3% | 4.75% and 1.45%
10 | Cc1cc(O)cc(C)c1/C=C/c1cncc(C(=O)OC(C)(C)C)c1 | 2.98% | 13.7% | 57.2% | 13.6% | 53.4% | 1.26% | 2.87% | 4.92% | 5.5% | 3.21%
11 | Nc1nccc(-c2c(-c3ccc(F)cc3)ncn2C2CCNCC2)n1 | -1.33% and 1.18% | -0.63% and 1.67% | 9.44% and 9.35% | -1.82% and 1.01% | 7.55% and 6.33% | 0.83% and 0.35% | 2.87% and 1.44% | -2.37% and 2.87% | -2.98% and 4.72% | -3.15% and 1.87%
12 | NS(=O)(=O)c1ccc(N/N=C2\C(=O)Nc3ccc(C(=O)NCc4ccncc4)cc32)cc1 | 2.51% | 5.87% | 17.7% | 3.02% | 14.7% | 1.29% | 1.37% | 5.14% | 13% | 9.84%
13 | CC1=C(C(=O)Nc2ccc3[nH]nc(C)c3c2)C(c2ccc(C(F)(F)F)cc2)CC(=O)N1 (stereo not given) | 3.55% | 4.49% | 6.25% | 1.98% | 3.89% | 2.17% | 5.55% | 1.4% | 17.3% | 5.25%
14 | Cc1nnc(-c2cccc(-c3ccc(C(=O)NCC4CC4)cc3)c2)o1 | 4.76% | 7.2% | 5.98% | 3.09% | 5.48% | 0.22% | 0.56% | 3.78% | 7.87% | 2.8%
15 | CN(C)CCNC(=O)Nc1ccc(N(C)c2ccnc(Nc3ccc(CS(C)(=O)=O)cc3)n2)cc1 | 10.1% | 5.57% | 9.57% | 2.36% | 7.59% | 0.57% | 4.35% | 5.93% | 25.4% | 3.67%
16 | CN1CCN(Cc2ccc(-c3cc4ncnc(Nc5ccc(OCc6cccc(F)c6)c(Cl)c5)c4s3)o2)CC1 | 6.82% and 9.25% | 3.27% and 7.55% | 9.39% and 15.3% | 2.07% and 5.46% | 6.51% and 12% | 8.38% and 10.3% | 48.5% and 49.4% | 11.1% and 5.95% | 24.3% and 34.3% | 0.99% and 4.74%

Row | Structure (SMILES) | inhibition [1] | inhibition [2] | inhibition [3] | inhibition [4] | inhibition [5] | inhibition [6] | inhibition [7] | inhibition [8] | inhibition [9] | inhibition [10]
17 | CNC(=O)c1ncccc1Nc1nc(Nc2cc3c(cc2OC)CCCN3C(=O)CN(C)C)nc2[nH]ccc12 | 94.4% | 3.52% | 4.53% | 2.33% | 3.27% | 0.94% | 4.5% | 6.6% | 10.1% | 5.51%
18 | COc1cccc(Nc2nccc(-c3cnn4ncccc34)n2)c1 | 18.2% | 5.3% | 16.9% | 3.27% | 11.3% | 1.29% | 12.1% | 3.9% | 12.1% | 2.83%
19 | O=C1Nc2ccccc2/C1=C1\CCc2cc(O)ccc21 | 36.7% | 6.08% | 12% | 2.38% | 9.08% | 2.69% | 8.7% | 6.45% | 10.1% | 5.49%
20 | COC(=O)Nc1nc2ccc(Oc3ccc(NC(=O)Nc4cc(C(F)(F)F)ccc4F)cc3)cc2s1 | 2.2% | 28.7% | 70.5% | 22.6% | 66.5% | 0.03% | 4.8% | 9.69% | 34.6% | 76.3%
21 | COc1cc(N2CCN(C(C)C)CC2)ccc1Nc1nc(Nc2cccc(F)c2C(=O)O)c2cc[nH]c2n1 | 91.8% | 4.91% | 8.65% | 3.03% | 6.2% | 1.01% | 4.62% | 9.65% | 1.52% | 4.22%
22 | c1ccc(-c2n[nH]cc2-c2ccnc(-c3ccc(OCCn4ccnc4)cc3)c2)nc1 | 2.53% | 2.2% | 16.3% | 0.89% | 12.3% | 0.8% | 2.68% | 4.9% | 0.98% | 0.34%
23 | COc1cc(Nc2ncc(-c3ccccc3)o2)cc(OC)c1 | 5.66% | 8.05% | 27.4% | 5.81% | 22.1% | 3.6% | 4.87% | 3.69% | 5.98% | 2.95%
24 | COC(=O)Nc1nc2cc(Oc3ccc(NC(=O)Nc4ccccc4)cc3)ccc2[nH]1 | 4.01% | 3.96% | 8.66% | 2.63% | 6.73% | 1.34% | 2.99% | 2.87% | 18.7% | 3.96%
25 | FC(F)(F)CNc1nccc(-c2cnn3ncccc23)n1 | 0.86% | 3.13% | 3.07% | 2.86% | 1.59% | 2.37% | -0.52% | 0.67% | 9.54% | 2.13%
26 | COc1ccccc1-c1cc(/C=C2\C(=O)Nc3ncc(Br)cc32)cc(Br)c1O | 5.69% | 6% | 14.4% | 4.58% | 9.46% | 3.28% | 7.77% | 1.57% | 4.03% | 1.98%
27 | N#Cc1cccc(Nc2ncc(-c3ccccc3)o2)c1 | 3.55% | 3.97% | 10.5% | 2.56% | 9.05% | 0.53% | 4.24% | 2.46% | 5.36% | 1.86%
28 | NC(=O)c1ccc2c(-c3ccnc(NCCCO)n3)c(-c3ccc(F)cc3)nn2c1 | 6.21% | 6.82% | 12.1% | 4.82% | 10.6% | 5.01% | 14.2% | 7.18% | 15.1% | 3.34%
29 | CN(c1ccc(NC(=O)NCCN2CCOCC2)cc1)c1ccnc(Nc2ccc(CS(C)(=O)=O)cc2)n1 | 5.29% | 4.34% | 14.9% | 2.19% | 13.6% | 1.6% | 6.28% | 3.89% | 41.4% | 3.78%
30 | CN1CCC(n2cnc(-c3ccc(F)cc3)c2-c2ccnc(NCCO)n2)CC1 | 5.36% | 5.64% | 7.19% | 3.08% | 5.79% | 2.22% | 7.18% | 0.32% | 10.6% | 3.32%
31 | COc1ccc(-c2nn3ncccc3c2-c2ccnc(Nc3ccc(F)c(F)c3)n2)cc1 | 5.06% | 6.17% | 21.3% | 3.08% | 17.7% | 1.6% | 7.43% | 1.87% | 8.73% | 3.13%
